Measured values published in ChEMBL document CHEMBL1961873, “Compounds: GSK PKIS; Assays: Nanosyn kinase panel” (2012).

Assays:
[1] = molecular target: Sphingosine kinase 1 (Homo sapiens) (UniProt Q9NYA1); details: at 1 µM;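 also: mean SPHK1 inhibition value reported from the GSK PKIS kinase panel screen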
[2] = molecular target: T1, Sphingosine kinase 2 (Homo sapiens) (UniProt Q9NRA0); details: at 0.1 µM
T1 sequence (whole entry): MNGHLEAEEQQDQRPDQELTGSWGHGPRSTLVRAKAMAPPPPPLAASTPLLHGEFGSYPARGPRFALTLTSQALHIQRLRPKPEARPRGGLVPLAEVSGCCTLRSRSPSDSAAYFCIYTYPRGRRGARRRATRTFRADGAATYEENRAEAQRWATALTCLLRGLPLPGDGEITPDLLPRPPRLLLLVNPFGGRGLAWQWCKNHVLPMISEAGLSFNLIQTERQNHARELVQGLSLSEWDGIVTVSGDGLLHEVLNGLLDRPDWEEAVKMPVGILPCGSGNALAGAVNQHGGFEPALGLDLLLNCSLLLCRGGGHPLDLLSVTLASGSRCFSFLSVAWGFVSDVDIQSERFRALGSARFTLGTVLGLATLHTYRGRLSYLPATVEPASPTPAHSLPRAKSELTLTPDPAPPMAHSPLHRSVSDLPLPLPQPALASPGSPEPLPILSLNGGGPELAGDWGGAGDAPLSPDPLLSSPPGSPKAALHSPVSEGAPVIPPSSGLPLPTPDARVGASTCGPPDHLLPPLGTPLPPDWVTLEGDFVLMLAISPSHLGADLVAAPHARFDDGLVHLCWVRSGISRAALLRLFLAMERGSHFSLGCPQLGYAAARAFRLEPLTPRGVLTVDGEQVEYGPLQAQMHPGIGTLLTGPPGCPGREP

[3] = molecular target: T1, Sphingosine kinase 2 (Homo sapiens); details: at 1 µM
[4] = molecular target: Casein kinase II subunit alpha (Homo sapiens) (UniProt P68400); details: at 0.1 µM
[5] = molecular target: Casein kinase II subunit alpha (Homo sapiens) (UniProt P68400); details: at 1 µM
[6] = molecular target: T2, Inhibitor of nuclear factor kappa-B kinase subunit alpha (Homo sapiens) (UniProt O15111); details: at 0.1 µM
T2 sequence (whole entry): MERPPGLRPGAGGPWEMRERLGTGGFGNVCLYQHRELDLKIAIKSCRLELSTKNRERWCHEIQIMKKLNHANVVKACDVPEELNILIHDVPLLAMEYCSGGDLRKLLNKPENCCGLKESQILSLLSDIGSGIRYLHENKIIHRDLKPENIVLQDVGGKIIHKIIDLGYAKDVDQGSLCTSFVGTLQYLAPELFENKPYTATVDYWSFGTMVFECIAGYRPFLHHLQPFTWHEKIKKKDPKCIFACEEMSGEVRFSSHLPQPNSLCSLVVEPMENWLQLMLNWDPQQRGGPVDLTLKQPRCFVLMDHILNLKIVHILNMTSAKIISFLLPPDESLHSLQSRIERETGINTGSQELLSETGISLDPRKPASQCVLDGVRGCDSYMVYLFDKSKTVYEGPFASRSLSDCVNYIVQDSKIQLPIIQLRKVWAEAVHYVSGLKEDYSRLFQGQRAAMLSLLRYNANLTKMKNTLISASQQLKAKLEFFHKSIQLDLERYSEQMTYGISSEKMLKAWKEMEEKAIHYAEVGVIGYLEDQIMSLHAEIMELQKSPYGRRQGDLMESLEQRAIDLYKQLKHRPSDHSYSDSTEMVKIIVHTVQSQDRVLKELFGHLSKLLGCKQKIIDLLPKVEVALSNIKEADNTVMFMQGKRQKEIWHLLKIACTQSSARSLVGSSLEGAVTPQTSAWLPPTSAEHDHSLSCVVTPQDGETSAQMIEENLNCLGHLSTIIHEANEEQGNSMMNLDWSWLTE

[7] = molecular target: T2, Inhibitor of nuclear factor kappa-B kinase subunit alpha (Homo sapiens); details: at 1 µM
[8] = molecular target: T3, Inhibitor of nuclear factor kappa-B kinase subunit beta (Homo sapiens) (UniProt O14920); details: at 0.1 µM
T3 sequence (whole entry): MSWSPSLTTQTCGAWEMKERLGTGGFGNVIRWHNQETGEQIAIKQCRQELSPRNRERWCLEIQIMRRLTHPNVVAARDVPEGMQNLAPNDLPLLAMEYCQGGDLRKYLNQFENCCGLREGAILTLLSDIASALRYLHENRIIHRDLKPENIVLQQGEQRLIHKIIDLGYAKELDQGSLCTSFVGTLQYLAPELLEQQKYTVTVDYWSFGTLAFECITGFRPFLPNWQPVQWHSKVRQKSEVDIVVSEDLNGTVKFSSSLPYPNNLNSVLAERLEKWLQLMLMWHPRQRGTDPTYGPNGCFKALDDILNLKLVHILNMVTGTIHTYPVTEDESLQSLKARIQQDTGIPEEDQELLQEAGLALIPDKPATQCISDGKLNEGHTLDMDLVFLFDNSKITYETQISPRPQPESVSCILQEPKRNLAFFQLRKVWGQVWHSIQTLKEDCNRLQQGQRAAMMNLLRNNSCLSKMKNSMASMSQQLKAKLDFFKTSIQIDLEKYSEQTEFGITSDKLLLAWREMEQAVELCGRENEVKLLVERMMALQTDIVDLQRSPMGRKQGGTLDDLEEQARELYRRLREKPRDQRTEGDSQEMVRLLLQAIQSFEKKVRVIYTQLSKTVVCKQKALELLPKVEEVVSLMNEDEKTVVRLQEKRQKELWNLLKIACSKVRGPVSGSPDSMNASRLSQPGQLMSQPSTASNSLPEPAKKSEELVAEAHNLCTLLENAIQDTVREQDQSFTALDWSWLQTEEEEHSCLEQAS

[9] = molecular target: T3, Inhibitor of nuclear factor kappa-B kinase subunit beta (Homo sapiens); details: at 1 µM
[10] = molecular target: T4, Inhibitor of nuclear factor kappa-B kinase subunit epsilon (Homo sapiens) (UniProt Q14164); details: at 0.1 µM
T4 sequence (whole entry): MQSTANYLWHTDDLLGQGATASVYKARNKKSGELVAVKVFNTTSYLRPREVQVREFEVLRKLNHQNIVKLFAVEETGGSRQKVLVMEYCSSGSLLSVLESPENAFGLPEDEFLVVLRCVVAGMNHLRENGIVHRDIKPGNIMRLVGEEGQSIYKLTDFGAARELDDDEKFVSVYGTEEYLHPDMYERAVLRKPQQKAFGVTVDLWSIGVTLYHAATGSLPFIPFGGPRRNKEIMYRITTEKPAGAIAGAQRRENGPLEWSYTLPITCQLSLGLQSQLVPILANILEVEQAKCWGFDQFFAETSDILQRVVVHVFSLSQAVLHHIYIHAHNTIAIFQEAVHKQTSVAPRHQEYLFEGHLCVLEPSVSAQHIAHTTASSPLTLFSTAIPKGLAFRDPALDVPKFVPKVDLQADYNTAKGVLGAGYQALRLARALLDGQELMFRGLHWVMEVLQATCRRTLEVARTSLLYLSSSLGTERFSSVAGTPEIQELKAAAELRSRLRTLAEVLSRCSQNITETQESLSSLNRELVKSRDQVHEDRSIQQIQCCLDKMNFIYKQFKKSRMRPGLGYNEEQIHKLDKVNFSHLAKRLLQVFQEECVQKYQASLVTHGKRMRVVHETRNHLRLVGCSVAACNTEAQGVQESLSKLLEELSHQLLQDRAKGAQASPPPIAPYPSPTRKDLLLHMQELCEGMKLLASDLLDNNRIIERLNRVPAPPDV

[11] = molecular target: T4, Inhibitor of nuclear factor kappa-B kinase subunit epsilon (Homo sapiens); details: at 1 µM
[12] = molecular target: T5, Serine/threonine-protein kinase Nek1 (Homo sapiens) (UniProt Q96PY6); details: at 0.1 µM
T5 sequence (whole entry): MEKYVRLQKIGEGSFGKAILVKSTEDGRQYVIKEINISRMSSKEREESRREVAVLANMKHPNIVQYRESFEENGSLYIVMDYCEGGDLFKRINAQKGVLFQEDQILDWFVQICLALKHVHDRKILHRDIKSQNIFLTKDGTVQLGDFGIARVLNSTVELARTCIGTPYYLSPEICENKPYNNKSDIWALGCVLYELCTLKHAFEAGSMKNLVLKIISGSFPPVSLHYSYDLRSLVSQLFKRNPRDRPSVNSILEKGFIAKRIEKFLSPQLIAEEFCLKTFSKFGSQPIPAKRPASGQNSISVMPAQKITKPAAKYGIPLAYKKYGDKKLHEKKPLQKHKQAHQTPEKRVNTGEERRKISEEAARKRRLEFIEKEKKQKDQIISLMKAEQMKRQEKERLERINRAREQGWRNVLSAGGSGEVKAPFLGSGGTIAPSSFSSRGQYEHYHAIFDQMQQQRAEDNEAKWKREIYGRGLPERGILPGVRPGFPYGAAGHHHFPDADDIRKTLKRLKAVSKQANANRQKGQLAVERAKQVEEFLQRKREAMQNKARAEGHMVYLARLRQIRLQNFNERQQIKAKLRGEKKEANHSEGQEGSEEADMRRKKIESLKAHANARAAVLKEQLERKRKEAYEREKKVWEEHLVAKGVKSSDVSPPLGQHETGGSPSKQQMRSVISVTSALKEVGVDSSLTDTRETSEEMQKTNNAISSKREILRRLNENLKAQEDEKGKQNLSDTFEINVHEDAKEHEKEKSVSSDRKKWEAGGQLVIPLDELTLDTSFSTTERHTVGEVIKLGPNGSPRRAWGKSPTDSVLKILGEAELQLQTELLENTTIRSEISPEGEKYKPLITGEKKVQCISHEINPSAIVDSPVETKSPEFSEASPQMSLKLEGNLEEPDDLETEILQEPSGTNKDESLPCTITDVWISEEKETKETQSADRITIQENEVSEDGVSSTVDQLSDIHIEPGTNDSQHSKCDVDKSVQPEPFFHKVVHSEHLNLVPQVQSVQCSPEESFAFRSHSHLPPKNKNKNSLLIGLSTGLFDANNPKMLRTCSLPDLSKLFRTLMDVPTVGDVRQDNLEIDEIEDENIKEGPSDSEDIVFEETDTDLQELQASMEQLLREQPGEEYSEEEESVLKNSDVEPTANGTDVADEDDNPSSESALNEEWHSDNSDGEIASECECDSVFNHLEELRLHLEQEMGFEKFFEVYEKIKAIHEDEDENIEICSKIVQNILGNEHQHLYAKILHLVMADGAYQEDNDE

[13] = molecular target: T5, Serine/threonine-protein kinase Nek1 (Homo sapiens); details: at 1 µM
[14] = molecular target: T6, Serine/threonine-protein kinase Nek2 (Homo sapiens) (UniProt P51955); details: at 0.1 µM
T6 sequence (whole entry): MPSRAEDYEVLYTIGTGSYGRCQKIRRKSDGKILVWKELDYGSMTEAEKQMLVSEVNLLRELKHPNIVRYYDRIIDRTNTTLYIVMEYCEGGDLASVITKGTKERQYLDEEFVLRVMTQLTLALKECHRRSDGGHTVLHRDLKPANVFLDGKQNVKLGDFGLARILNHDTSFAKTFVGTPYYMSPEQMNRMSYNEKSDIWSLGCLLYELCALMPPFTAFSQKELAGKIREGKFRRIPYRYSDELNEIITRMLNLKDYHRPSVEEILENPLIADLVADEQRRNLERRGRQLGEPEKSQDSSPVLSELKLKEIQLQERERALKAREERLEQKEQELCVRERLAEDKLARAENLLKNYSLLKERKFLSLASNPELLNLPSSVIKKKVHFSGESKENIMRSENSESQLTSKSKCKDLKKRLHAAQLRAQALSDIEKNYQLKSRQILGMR

[15] = molecular target: T6, Serine/threonine-protein kinase Nek2 (Homo sapiens); details: at 1 µM
[16] = molecular target: Serine/threonine-protein kinase Nek6 (Homo sapiens) (UniProt Q9HC98); details: at 0.1 µM
[17] = molecular target: Serine/threonine-protein kinase Nek6 (Homo sapiens) (UniProt Q9HC98); details: at 1 µM
[18] = molecular target: Serine/threonine-protein kinase Nek7 (Homo sapiens) (UniProt Q8TDX7); details: at 0.1 µM
[19] = molecular target: Serine/threonine-protein kinase Nek7 (Homo sapiens) (UniProt Q8TDX7); details: at 1 µM
[20] = molecular target: T7, Serine/threonine-protein kinase Nek9 (Homo sapiens) (UniProt Q8TD19); details: at 0.1 µM;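 also: reported value is the mean percent inhibition of NEK9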
T7 sequence (whole entry): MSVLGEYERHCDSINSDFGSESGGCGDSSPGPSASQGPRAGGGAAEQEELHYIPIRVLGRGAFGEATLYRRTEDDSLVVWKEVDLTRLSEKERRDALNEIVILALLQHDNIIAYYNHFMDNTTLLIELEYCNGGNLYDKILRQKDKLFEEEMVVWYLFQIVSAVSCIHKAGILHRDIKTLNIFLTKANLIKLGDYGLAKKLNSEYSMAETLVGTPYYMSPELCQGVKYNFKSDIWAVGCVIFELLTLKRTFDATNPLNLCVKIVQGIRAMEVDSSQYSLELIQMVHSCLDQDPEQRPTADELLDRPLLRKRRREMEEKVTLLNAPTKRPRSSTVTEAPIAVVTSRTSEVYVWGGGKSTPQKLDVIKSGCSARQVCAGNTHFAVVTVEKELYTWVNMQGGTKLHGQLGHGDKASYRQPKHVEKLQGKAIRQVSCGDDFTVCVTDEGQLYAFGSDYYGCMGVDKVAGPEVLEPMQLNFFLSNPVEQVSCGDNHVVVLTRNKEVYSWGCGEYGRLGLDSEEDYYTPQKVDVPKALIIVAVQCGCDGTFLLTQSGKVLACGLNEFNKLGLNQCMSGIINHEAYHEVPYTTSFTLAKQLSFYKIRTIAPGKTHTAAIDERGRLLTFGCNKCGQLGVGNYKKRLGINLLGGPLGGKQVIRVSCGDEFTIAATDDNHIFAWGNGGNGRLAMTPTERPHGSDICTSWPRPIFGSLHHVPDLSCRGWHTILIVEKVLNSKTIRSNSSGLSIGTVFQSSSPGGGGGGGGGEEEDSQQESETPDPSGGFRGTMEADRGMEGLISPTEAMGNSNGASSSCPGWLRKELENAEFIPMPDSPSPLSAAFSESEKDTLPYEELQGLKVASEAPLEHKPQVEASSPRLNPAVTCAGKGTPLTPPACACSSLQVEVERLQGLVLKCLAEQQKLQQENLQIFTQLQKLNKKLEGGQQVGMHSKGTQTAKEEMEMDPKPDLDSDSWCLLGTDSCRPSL

Sequence of Casein kinase II subunit alpha (Homo sapiens) (P68400 whole entry, looked up): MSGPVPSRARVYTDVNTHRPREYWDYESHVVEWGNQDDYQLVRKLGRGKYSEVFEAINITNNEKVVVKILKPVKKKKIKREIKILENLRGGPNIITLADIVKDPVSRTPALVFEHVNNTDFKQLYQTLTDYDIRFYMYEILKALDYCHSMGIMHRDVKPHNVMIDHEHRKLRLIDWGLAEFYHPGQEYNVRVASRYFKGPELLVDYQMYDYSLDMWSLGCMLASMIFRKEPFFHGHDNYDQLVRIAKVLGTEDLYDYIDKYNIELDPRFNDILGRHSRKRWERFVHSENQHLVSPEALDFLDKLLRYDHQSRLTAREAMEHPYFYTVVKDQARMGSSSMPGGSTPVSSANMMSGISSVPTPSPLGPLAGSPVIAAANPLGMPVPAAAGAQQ
Sequence of Serine/threonine-protein kinase Nek7 (Homo sapiens) (Q8TDX7 whole entry, looked up): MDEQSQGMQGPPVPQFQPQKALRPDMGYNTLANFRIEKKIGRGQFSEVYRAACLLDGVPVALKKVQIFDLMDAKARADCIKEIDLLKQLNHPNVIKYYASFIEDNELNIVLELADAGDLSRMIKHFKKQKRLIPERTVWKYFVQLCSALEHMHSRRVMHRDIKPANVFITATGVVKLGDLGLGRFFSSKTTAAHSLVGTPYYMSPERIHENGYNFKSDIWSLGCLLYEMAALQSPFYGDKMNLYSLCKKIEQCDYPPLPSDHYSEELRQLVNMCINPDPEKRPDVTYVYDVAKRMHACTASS
Sequence of Serine/threonine-protein kinase Nek6 (Homo sapiens) (Q9HC98 whole entry): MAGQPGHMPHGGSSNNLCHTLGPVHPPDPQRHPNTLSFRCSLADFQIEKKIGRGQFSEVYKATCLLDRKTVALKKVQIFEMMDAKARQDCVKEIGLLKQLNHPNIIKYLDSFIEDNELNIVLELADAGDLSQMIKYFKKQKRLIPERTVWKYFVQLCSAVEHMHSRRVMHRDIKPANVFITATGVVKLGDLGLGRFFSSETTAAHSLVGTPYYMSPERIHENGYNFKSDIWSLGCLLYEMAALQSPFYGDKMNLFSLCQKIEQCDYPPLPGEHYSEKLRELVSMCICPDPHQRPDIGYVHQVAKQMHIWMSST
Sequence of Sphingosine kinase 1 (Homo sapiens) (Q9NYA1 whole entry): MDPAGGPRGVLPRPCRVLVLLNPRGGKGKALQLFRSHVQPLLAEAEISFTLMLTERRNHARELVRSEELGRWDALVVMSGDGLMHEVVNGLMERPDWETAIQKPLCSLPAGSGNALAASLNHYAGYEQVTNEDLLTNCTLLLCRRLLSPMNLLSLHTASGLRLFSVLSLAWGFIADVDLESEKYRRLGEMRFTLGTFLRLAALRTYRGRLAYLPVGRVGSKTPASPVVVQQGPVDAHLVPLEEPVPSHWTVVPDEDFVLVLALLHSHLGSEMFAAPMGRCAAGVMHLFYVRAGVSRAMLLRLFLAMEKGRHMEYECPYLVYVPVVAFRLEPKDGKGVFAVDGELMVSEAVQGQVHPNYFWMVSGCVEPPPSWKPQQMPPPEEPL

Row | Structure (SMILES) | inhibition [1] | inhibition [2] | inhibition [3] | inhibition [4] | inhibition [5] | inhibition [6] | inhibition [7] | inhibition [8] | inhibition [9] | inhibition [10] | inhibition [11] | inhibition [12] | inhibition [13] | inhibition [14] | inhibition [15] | inhibition [16] | inhibition [17] | inhibition [18] | inhibition [19] | inhibition [20]
1 | NC(=O)Cc1ccccc1Oc1nccc(-c2c(-c3ccc(F)cc3)ncn2C2CCNCC2)n1 | -2.09% | 0.16% | 0.42% | 1.72% | 2.63% | 8.64% | 0.14% | 4.37% | 3.54% | 2.28% | 0.67% | 1.64% | 4.11% | 2.13% | 4.35% | 0.28% | 1.26% | 3.21% | 2.73% | 10.9%
2 | c1ccc(Oc2ccc(Nc3ncc(-c4ccccc4)o3)cc2)cc1 | 0.89% | 3.77% | -0.07% | 3.77% | 5.82% | 5.9% | -0.96% | 1.69% | -1.75% | 1.29% | 3.43% | 0.18% | 1.89% | 1.83% | 1.51% | -0.2% | 0.96% | – | 1.97% | 0.25%
